The campaign covered roughly 290,000 compounds. About 1,800 (0.62%) were called active. What follows is part of a selection rich in actives, with near analogues and random picks from the rest. Unmarked numbers belong to inactive results. Cut-off read from the data, not from the text of the source: active = inhibition above about 50%; inactive = the rest.
Experiment: inhibition of NOD2-driven NF-kB reporter – cell-based, luminescence, uHTS, HEK293 (AID 1566)
Settings: HEK293 NOD2/NF-kB luciferase reporter, at 4 µM, stronger effect = higher value
For Cc1nc(SCc2cccc(C(=O)O)c2)nc2c1CCCC2, the inhibition was 11%.
For OCCN1CCN(CC(O)COc2ccc(C34CC5CC(CC(C5)C3)C4)cc2)CC1 (stereo not given), the inhibition was 6%.
With S=C(NCc1ccncc1)Nc1ccccc1 the inhibition was 16.2%.
Work on CCOC(=O)c1c(-c2ccccc2)csc1NC(=O)CSc1nnnn1C yielded an inhibition of 12.2%.
For COc1ccc(/C=N\Nc2ncc(F)c(N3CCOCC3)n2)cc1OC, the inhibition was 3.5%.
COc1ccc(OCC(=O)Nc2cc(-c3nn(C)c(=O)c4ccccc34)ccc2OC)cc1 showed an inhibition of 46.6%.
O=C(OCc1nc2ccccc2s1)c1cc2ccccc2oc1=O gave an inhibition of -0.9%.
COc1ccc2[nH]c(C)c(CCNC(=S)Nc3cccc(C)c3)c2c1 showed an inhibition of -5.2%.
c1ccc(CNc2ncnc3sccc23)cc1 gave an inhibition of 44.5%.
For COc1ccc2c(c1)N(C(=O)CN1C(=O)C3CCCCC3C1=O)C(C)(C)C=C2C (stereo not given), the inhibition was -4.7%.
For CCOc1ccccc1NC(=O)CNC(=O)CNC(=O)Cc1ccccc1, the inhibition was -3.4%.
CCN(CC(=O)Nc1ccc(N2CCOCC2)cc1)C(=O)c1ccc(C#N)cc1 gave an inhibition of 0.4%.
Compound Cc1c(=O)n(OCc2ccccn2)c2ccccc2[n+]1[O-] has an inhibition of 9.3%.
With CC(=O)Oc1cccc(N2C(=O)C3CC=CCC3C2=O)c1 (stereo not given) the inhibition was 2.7%.
With COc1ccc(CCNC(=O)C2CCN(S(=O)(=O)c3ccc(-n4cnnn4)cc3)CC2)cc1OC the inhibition was 6%.
For Cc1cnc(NC(=O)c2c(-c3ccccc3)noc2C)s1, the inhibition was 5.6%.
For O=C(CCCN1C(=O)c2ccccc2C1=O)NCCC1=CCCCC1, the inhibition was 5.4%.
In the case of CCCCc1oc2ccccc2c1C(=O)c1cc(I)c(OCCN(CC)CC)c(I)c1, the inhibition is reported as 14.9%.
For CCCCCCCCCc1nc2sc3c(c2c(=O)n1NC(=O)c1ccccc1[N+](=O)[O-])CC(C)(C)OC3, the inhibition was 12.2%.
In the case of COc1ccc2cc(/C=C3\SC(=S)NC3=O)c(N3CCOCC3)nc2c1, the inhibition is reported as 42.8%.
Compound COc1ccc(C(O)(C(C)C)C(CN2CCOCC2)c2ccccc2)cc1 (stereo not given) has an inhibition of 8.6%.
O=C(Nc1cc(S(=O)(=O)N2CCCC2)ccc1OCC(F)(F)F)c1ccccc1F showed an inhibition of 6.6%.
Work on COc1ccc(Cl)c(OC)c1C(=O)NC(=O)Nc1nc(C)nc(C)n1 yielded an inhibition of 3.1%.
Compound c1ccc2nc(-c3ccc(N4CCOCC4)cc3)ccc2c1 has an inhibition of -59.7%.
Compound COc1ccc(NC(=O)N2CCCC(c3nc(-c4ccc(C(C)C)cc4)no3)C2)cc1 (stereo not given) has an inhibition of 42.1%.
With Cc1csc2c(N3CCN(C(=O)Nc4ccc(OC(F)(F)F)cc4)CC3)ncnc12 the inhibition was 10.4%.
For COc1ccc(C(=O)CSc2cc(C)nc3nc(C)nn23)cc1OC, the inhibition was 14%.
In the case of CCn1cc(/C=C(\NC(=O)c2ccc(OC)cc2)C(=O)N2CCOCC2)c2ccccc21, the inhibition is reported as 11.3%.
Compound O=C(O)c1cc(N/N=C/c2ccc3c(c2)OCO3)ccc1Cl has an inhibition of -118%.
With Cc1ncc(CO)c(/C=N/Nc2ccc(C(F)(F)F)cn2)c1O the inhibition was 59.1% (active).
Work on CC1CCN(S(=O)(=O)c2ccc(NC(=O)CNC3CCCCC3)cc2)CC1 yielded an inhibition of -15.2%.
Compound CCc1ccc(C(O)(C(C)C)C(CN2CCOCC2)c2ccccc2)cc1 (stereo not given) has an inhibition of 0.6%.
O=C(COc1ccccc1)NN1C(=O)CSC1=S showed an inhibition of 3.5%.
In the case of Cc1cccc(C(=O)c2cnc3ccccc3c2-c2ccccc2)c1, the inhibition is reported as 1.1%.
O=C(N/N=C/c1ccc([N+](=O)[O-])cc1)c1cc2ccccc2o1 showed an inhibition of 30.1%.
For COc1ccccc1NS(=O)(=O)c1cccc(C(=O)NN=C2CCCC2)c1, the inhibition was 4.3%.
O=C(CCCCCn1c(=S)[nH]c2ccc(N3CCOCC3)cc2c1=O)NCc1ccccc1 showed an inhibition of 29.5%.
With CCOc1cccc(/C=N/NC(=S)Nc2ccccc2[N+](=O)[O-])c1O the inhibition was 64.7% (active).
Compound CC(C)CNC(=O)CN(c1ccccc1)S(=O)(=O)c1ccccc1[N+](=O)[O-] has an inhibition of -10.6%.
With Cc1ccc(C(=O)Nc2cnc3ccccc3c2)cc1 the inhibition was 54.2% (active).
With C=CCc1ccccc1OCC(=O)NNC(=S)NCc1ccccc1 the inhibition was 64.8% (active).
Compound N#C/C(=C\Nc1ccc(F)c(Cl)c1)S(=O)(=O)c1ccccn1 has an inhibition of 0.9%.
With CCn1cc([N+](=O)[O-])c(C(=O)Nc2nc(-c3ccc(C)cc3)c(C)s2)n1 the inhibition was 3%.
For O=C(O)CCSc1nc2ccccc2s1, the inhibition was 65.2% (active).
Cc1cc(Cl)c(S(=O)(=O)N2CCCC2)cc1OCC(=O)NC1CCCCC1 gave an inhibition of 32.3%.
Work on O=C(CSc1nc2ccccc2s1)CSc1nc2ccccc2s1 yielded an inhibition of 4.4%.
In the case of Cc1ccccc1C(=O)Oc1cc(N)n(S(=O)(=O)c2ccccc2)n1, the inhibition is reported as 5.8%.
CN1/C(=C/C=C(/C#N)C(N)=O)C(C)(C)c2ccccc21 gave an inhibition of -25.4%.
In the case of CCOC(=O)N1CCN(C(=O)c2ccc3c(c2)NC(=O)/C(=C/c2ccccc2)S3)CC1, the inhibition is reported as 9.6%.
Work on CCC(C)(C)NC(=O)C1CC(=O)N(CCc2ccc(F)cc2)C1 (stereo not given) yielded an inhibition of 12.1%.
In the case of CCOc1ccccc1-n1c(SCC(=O)N2CCOCC2)nc2ccccc2c1=O, the inhibition is reported as 24.9%.
With O=C(NC(O)C(=O)c1ccccc1)c1cccs1 (stereo not given) the inhibition was 10%.
C=CCc1cccc(/C=N/NC(=O)CNc2ccccc2)c1O showed an inhibition of 17.2%.
Compound O=C(c1cc2ccccc2oc1=O)N1CCCCCCC1 has an inhibition of 9.4%.
With CCOC(=O)c1sc2ccccc2c1OC(=O)c1ccccc1 the inhibition was 27.7%.
COc1ccc(-c2nc(CN3CCN(c4ccccc4OC)CC3)c(C)o2)cc1 showed an inhibition of 1.8%.
In the case of CC(NC(=O)Nc1ccccn1)N1C(=O)C2C3C=CC(C3)C2C1=O (stereo not given), the inhibition is reported as 15.9%.
For COc1ccccc1OCC(=O)N1CCCC(Nc2ccc(C)c(C)c2)C1 (stereo not given), the inhibition was 16.3%.
COC(=O)c1ccc2nc(NC(=O)CSCC(=O)OCC(=O)c3ccccc3)sc2c1 gave an inhibition of -10.5%.
With Cc1csc(N/N=C/c2ccccn2)n1 the inhibition was -60.9%.
For O=S(=O)(c1ccccc1)N1CCN(c2cc(-c3ccccc3)nc3ncnn23)CC1, the inhibition was 43.4%.
Work on Cc1cc(/C=C2\SC(=O)N(C)C2=O)c(C)n1-c1ccc(O)cc1 yielded an inhibition of 0.7%.
In the case of CCc1n(CC(O)COCC2CC=CCC2)c2ccccc2[n+]1C (stereo not given), the inhibition is reported as 55.3% (active).
For O=[N+]([O-])c1ccc(N2CCN(c3ccc(Cl)nn3)CC2)c(Cl)c1, the inhibition was -52.2%.
COc1ccccc1CNC(=O)c1cn(C)c2ccc(S(=O)(=O)N3CCCCC3)cc2c1=O showed an inhibition of -7.1%.
Work on CCN=C1S/C(=C\c2ccc(-c3cccc(C(=O)O)c3)o2)C(=O)N1CC yielded an inhibition of -81.2%.
In the case of COc1ccc(C(C)(C)C)cc1S(=O)(=O)n1ccnc1C, the inhibition is reported as 9%.
With O=C(N/N=C/c1ccccc1O)C1CC(=O)N(c2ccc(F)cc2)C1 (stereo not given) the inhibition was 59.3% (active).
For CCCCN1C=CC(=C2C(=O)c3ccccc3C2=O)C=C1, the inhibition was 79.8% (active).
Cc1cccc(NC(=O)CCC(=O)Nc2nnc(C(F)(F)F)s2)c1 showed an inhibition of 8.6%.
For O=C(N/N=C/c1cc([N+](=O)[O-])ccc1O)NC12CC3CC(CC(C3)C1)C2, the inhibition was 64% (active).
In the case of Fc1cccc(NC(=S)NCCc2ccccc2)c1, the inhibition is reported as 10%.
For CCC1(CC)NC(=O)N(CC(=O)NC(=O)NCc2ccccc2)C1=O, the inhibition was -0.6%.
C=CCNS(=O)(=O)CC12CCC(CC1=O)C2(C)C (stereo not given) gave an inhibition of 5.2%.
For Cc1ccccc1NC(=O)N1CCCC(c2nc(-c3ccc(C(C)C)cc3)no2)C1 (stereo not given), the inhibition was 72.9% (active).
In the case of CCOC(=O)Cc1nnc2c(Nc3ccccc3F)nc3nonc3n12, the inhibition is reported as 55.4% (active).
Cc1cc(C=C2C(=O)CCCC2=O)c(C)n1-c1ccccc1 gave an inhibition of 1.8%.
Compound COc1cc(C(=O)N(c2ccc(C)c(C)c2)C2C=CS(=O)(=O)C2)cc(OC)c1OC (stereo not given) has an inhibition of -4.9%.
In the case of Nc1nnc(COc2ccccc2)s1, the inhibition is reported as -4.5%.
For CCCCN1C(C)=CC(=C2C(=O)c3ccccc3C2=O)C=C1C, the inhibition was -61.1%.
For COc1ccc(Cc2nc3ccc(C(=O)NCCn4cccn4)cc3o2)cc1, the inhibition was -0.5%.
In the case of CCOC(=O)c1c(C)[nH]c(C)c1C(=O)CSc1nc2ccccc2c(=O)n1-c1ccc(C)cc1, the inhibition is reported as -12.1%.
O=C(c1ccccc1)N1CCN(CCc2ccccn2)CC1 gave an inhibition of -11.9%.
Compound O=C(CCl)N(c1ccccc1)C1CCS(=O)(=O)C1 (stereo not given) has an inhibition of 1.5%.
With COc1cc(OC)c(OC)cc1CN1CCN(Cc2ccc(C(F)(F)F)cc2)CC1 the inhibition was 5.4%.
For Nc1ncc(-c2ccccc2)c(-c2ccc(OCc3ccccc3)cc2O)n1, the inhibition was 13.4%.
For CCc1ccc(N2CN(Cc3ccco3)CNC2=S)cc1, the inhibition was 4.9%.
Compound CCOc1ccc(CN(C(=O)c2oc3ccccc3c2C)C2CCS(=O)(=O)C2)cc1 (stereo not given) has an inhibition of -8.4%.
Clc1ccc2c(NCc3ccco3)ncnc2c1 gave an inhibition of 18.8%.
In the case of Cc1cc(N2CCN(c3nc(-c4ccc([N+](=O)[O-])cc4)cs3)CC2)c2ccccc2n1, the inhibition is reported as 15.6%.
With CCOc1cc(/C=C2\NC(=S)N(C)C2=O)ccc1OCc1ccc(C(=O)O)cc1 the inhibition was -3%.
With OCC[C@@H]1C[C@H](O)[C@@H](O)[C@]2(Cc3ccccc3CCO2)O1 the inhibition was -4.1%.
O=C(O)c1c2c(nc3ccccc13)/C(=C/c1ccc(O)cc1)CCC2 showed an inhibition of 11.1%.
CCOC(=O)CN1C(=O)S/C(=C/c2ccc(O)c([N+](=O)[O-])c2)C1=O showed an inhibition of -11.2%.
Compound COc1ccc(NC(=O)c2cc([N+](=O)[O-])ccc2N2CCCCC2)cc1 has an inhibition of -14.3%.
